# Experimental data from PubChem BioAssay AID1159580 (chemical genetic matrix, 2015).
# In all, about 5,500 compounds went through this assay and about 2,000 (36%) were called active. Not shown: some 18% with an inconclusive outcome. The list shows a part of the results. Unmarked numbers belong to inactive results. Rule as the data show it: active = normalized growth mostly below about 0.91 (no sharp cut-off); inconclusive = no clear call, values can overlap the other calls; inactive = mostly above about 0.92.
# Assay: chemical genetic growth profiling, strain panel (AID 1159580);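 also: tested at 20 µM; growth read once vehicle control cultures reached saturation at 30 °C; 1 = growth at the plate median or of vehicle wells; lower values mean less growth of the strain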
# Conditions: growth OD
smiles,measurement,setting,value
COc1cc(OC)c2c(OC)c(-c3ccc4c(c3)OCO4)c(=O)oc2c1,normalized growth,"S. cerevisiae deletion strains, locus YJR075W, strain HOC1, active compounds read low",0.972
same,normalized growth,"S. cerevisiae deletion strains, locus YKL009W, strain mrt4, active compounds read low",1
same,normalized growth,"S. cerevisiae deletion strains, locus YKL068W, active compounds read low",0.984
same,normalized growth,"S. cerevisiae deletion strains, locus YKL085W, strain MDH1 (second series), active compounds read low",0.99
same,normalized growth,"S. cerevisiae deletion strains, locus YKL085W, strain MDH1, active compounds read low",0.99
same,normalized growth,"S. cerevisiae deletion strains, locus YKL160W, strain elf1, active compounds read low",0.931
same,normalized growth,"S. cerevisiae deletion strains, locus YKL190W, strain CNB1, active compounds read low",0.984
same,normalized growth,"S. cerevisiae deletion strains, locus YKR001C, strain vps1, active compounds read low",0.927
same,normalized growth,"S. cerevisiae deletion strains, locus YKR026C, strain gcn3, active compounds read low",0.992
same,normalized growth,"S. cerevisiae deletion strains, locus YKR091W, strain srl3, active compounds read low",0.978
same,normalized growth,"S. cerevisiae deletion strains, locus YLL001W, strain dnm1, active compounds read low",0.97
same,normalized growth,"S. cerevisiae deletion strains, locus YLL026W, active compounds read low",0.979
same,normalized growth,"S. cerevisiae deletion strains, locus YLL041C, strain sdh2, active compounds read low",0.987
same,normalized growth,"S. cerevisiae deletion strains, locus YLR027C, strain aat2, active compounds read low",0.934
same,normalized growth,"S. cerevisiae deletion strains, locus YLR039C, strain RIC1, active compounds read low",0.865
same,normalized growth,"S. cerevisiae deletion strains, locus YLR058C, strain SHM2, active compounds read low",0.99
same,normalized growth,"S. cerevisiae deletion strains, locus YLR102C, strain apc9, active compounds read low",1
same,normalized growth,"S. cerevisiae deletion strains, locus YLR113W, strain HOG1, active compounds read low",0.917
same,normalized growth,"S. cerevisiae deletion strains, locus YLR221C, strain rsa3, active compounds read low",0.943
same,normalized growth,"S. cerevisiae deletion strains, locus YLR258W, strain gsy2, active compounds read low",0.959
same,normalized growth,"S. cerevisiae deletion strains, locus YLR262C, strain YPT6 (second series), active compounds read low",0.783 (active)
same,normalized growth,"S. cerevisiae deletion strains, locus YLR262C, strain YPT6, active compounds read low",0.879
same,normalized growth,"S. cerevisiae deletion strains, locus YLR268W, strain sec22, active compounds read low",0.946
same,normalized growth,"S. cerevisiae deletion strains, locus YLR320W, strain mms22, active compounds read low",0.867 (active)
same,normalized growth,"S. cerevisiae deletion strains, locus YLR330W, strain CHS5, active compounds read low",0.991
same,normalized growth,"S. cerevisiae deletion strains, locus YLR342W, strain FKS1 (second series), active compounds read low",0.952
same,normalized growth,"S. cerevisiae deletion strains, locus YLR342W, strain FKS1, active compounds read low",0.957
same,normalized growth,"S. cerevisiae deletion strains, locus YLR357W, strain rsc2, active compounds read low",0.997
same,normalized growth,"S. cerevisiae deletion strains, locus YLR370C, strain arc18, active compounds read low",0.981
same,normalized growth,"S. cerevisiae deletion strains, locus YLR371W, strain rom2, active compounds read low",0.984
same,normalized growth,"S. cerevisiae deletion strains, locus YLR384C, strain iki3, active compounds read low",0.977
same,normalized growth,"S. cerevisiae deletion strains, locus YLR418C, strain cdc73, active compounds read low",0.849
same,normalized growth,"S. cerevisiae deletion strains, locus YML016C, strain PPZ1, active compounds read low",0.985
same,normalized growth,"S. cerevisiae deletion strains, locus YML032C, strain rad52, active compounds read low",0.995
same,normalized growth,"S. cerevisiae deletion strains, locus YML120C, strain ndi1, active compounds read low",0.998
same,normalized growth,"S. cerevisiae deletion strains, locus YML124C, strain tub3, active compounds read low",0.986
same,normalized growth,"S. cerevisiae deletion strains, locus YMR058W, strain fet3, active compounds read low",0.962
same,normalized growth,"S. cerevisiae deletion strains, locus YMR078C, strain ctf18, active compounds read low",0.991
same,normalized growth,"S. cerevisiae deletion strains, locus YMR125W, strain sto1, active compounds read low",1
same,normalized growth,"S. cerevisiae deletion strains, locus YMR129W, active compounds read low",0.989
same,normalized growth,"S. cerevisiae deletion strains, locus YMR205C, strain PFK2, active compounds read low",0.866 (active)
same,normalized growth,"S. cerevisiae deletion strains, locus YMR223W, strain ubp8, active compounds read low",0.981
same,normalized growth,"S. cerevisiae deletion strains, locus YMR231W, strain pep5, active compounds read low",0.973
same,normalized growth,"S. cerevisiae deletion strains, locus YMR263W, strain SAP30, active compounds read low",0.966
same,normalized growth,"S. cerevisiae deletion strains, locus YMR307W, strain GAS1, active compounds read low",0.905
same,normalized growth,"S. cerevisiae deletion strains, locus YNL067W, strain RPL9B, active compounds read low",0.99
same,normalized growth,"S. cerevisiae deletion strains, locus YNL071W, strain lat1, active compounds read low",0.816 (active)
same,normalized growth,"S. cerevisiae deletion strains, locus YNL128W, strain TEP1, active compounds read low",1
same,normalized growth,"S. cerevisiae deletion strains, locus YNL153C, strain GIM3, active compounds read low",0.988
same,normalized growth,"S. cerevisiae deletion strains, locus YNL183C, strain NPR1, active compounds read low",0.888
same,normalized growth,"S. cerevisiae deletion strains, locus YNL209W, strain ssb2, active compounds read low",0.987
same,normalized growth,"S. cerevisiae deletion strains, locus YNL233W, strain BNI4, active compounds read low",0.965
same,normalized growth,"S. cerevisiae deletion strains, locus YNL248C, strain rpa49, active compounds read low",0.978
same,normalized growth,"S. cerevisiae deletion strains, locus YNL250W, strain rad50, active compounds read low",0.997
same,normalized growth,"S. cerevisiae deletion strains, locus YNL271C, strain bni1, active compounds read low",0.987
same,normalized growth,"S. cerevisiae deletion strains, locus YNL298W, strain CLA4, active compounds read low",0.997
same,normalized growth,"S. cerevisiae deletion strains, locus YNL307C, strain MCK1, active compounds read low",0.792 (active)
same,normalized growth,"S. cerevisiae deletion strains, locus YNL322C, strain KRE1 (second series), active compounds read low",0.993
same,normalized growth,"S. cerevisiae deletion strains, locus YNL322C, strain KRE1, active compounds read low",0.993
same,normalized growth,"S. cerevisiae deletion strains, locus YNR049C, strain mso1, active compounds read low",0.992
same,normalized growth,"S. cerevisiae deletion strains, locus YNR052C, strain pop2, active compounds read low",0.991
same,normalized growth,"S. cerevisiae deletion strains, locus YOL006C, strain TOP1, active compounds read low",0.89
same,normalized growth,"S. cerevisiae deletion strains, locus YOL012C, strain htz1",0.711
same,normalized growth,"S. cerevisiae deletion strains, locus YOL147C, strain pex11, active compounds read low",0.985
same,normalized growth,"S. cerevisiae deletion strains, locus YOR001W, strain rrp6, active compounds read low",0.991
same,normalized growth,"S. cerevisiae deletion strains, locus YOR061W, strain CKA2, active compounds read low",0.989
same,normalized growth,"S. cerevisiae deletion strains, locus YOR069W, strain VPS5, active compounds read low",0.988
same,normalized growth,"S. cerevisiae deletion strains, locus YOR070C, strain gyp1, active compounds read low",0.977
same,normalized growth,"S. cerevisiae deletion strains, locus YOR080W, strain dia2, active compounds read low",0.989
same,normalized growth,"S. cerevisiae deletion strains, locus YOR083W, strain WHI5, active compounds read low",0.937
same,normalized growth,"S. cerevisiae deletion strains, locus YOR106W, strain vam3, active compounds read low",0.957
same,normalized growth,"S. cerevisiae deletion strains, locus YOR136W, strain idh2, active compounds read low",0.99
same,normalized growth,"S. cerevisiae deletion strains, locus YOR144C, strain elg1, active compounds read low",0.982
same,normalized growth,"S. cerevisiae deletion strains, locus YOR184W, strain ser1, active compounds read low",0.891
same,normalized growth,"S. cerevisiae deletion strains, locus YOR231W, strain MKK1, active compounds read low",0.943
same,normalized growth,"S. cerevisiae deletion strains, locus YOR265W, strain rbl2, active compounds read low",0.981
same,normalized growth,"S. cerevisiae deletion strains, locus YOR270C, strain vph1, active compounds read low",0.835
same,normalized growth,"S. cerevisiae deletion strains, locus YOR290C, strain snf2, active compounds read low",0.932
same,normalized growth,"S. cerevisiae deletion strains, locus YOR316C, strain cot1, active compounds read low",0.983
same,normalized growth,"S. cerevisiae deletion strains, locus YPL051W, strain arl3, active compounds read low",0.899 (active)
same,normalized growth,"S. cerevisiae deletion strains, locus YPL055C, strain LGE1, active compounds read low",0.949
same,normalized growth,"S. cerevisiae deletion strains, locus YPL078C, strain atp4, active compounds read low",0.945
same,normalized growth,"S. cerevisiae deletion strains, locus YPL106C, strain sse1, active compounds read low",0.945
same,normalized growth,"S. cerevisiae deletion strains, locus YPL240C, strain hsp82, active compounds read low",0.984
same,normalized growth,"S. cerevisiae deletion strains, locus YPL241C, strain CIN2, active compounds read low",0.992
same,normalized growth,"S. cerevisiae deletion strains, locus YPL256C, strain CLN2, active compounds read low",0.959
same,normalized growth,"S. cerevisiae deletion strains, locus YPR119W, strain clb2, active compounds read low",0.97
same,normalized growth,"S. cerevisiae deletion strains, locus YPR141C, strain kar3, active compounds read low",1
same,normalized growth,"S. cerevisiae deletion strains, locus YPR163C, strain tif3, active compounds read low",0.969
same,normalized growth,"S. cerevisiae deletion strains, locus YPR167C, strain met16, active compounds read low",0.989
same,normalized growth,"S. cerevisiae deletion strains, strain wtn01, active compounds read low",0.968
same,normalized growth,"S. cerevisiae strains, strain wild type, active compounds read low",0.982
